Activity calls are given as the source filed them.
Legend:
[1] = tested on: Plasmodium falciparum Sir2 (PF13_0152, Sir2A); assay: pfSir2 binders on small-molecule microarrays, primary screen, biochemical, small-molecule microarray, 635 nm fluorescence (AID 1098); conditions: small-molecule microarray binding, fluorescence 635 nm; higher = more signal;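 note: score merges spot fluorescence intensity with its signal-to-noise ratio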
[2] = small-molecule microarray binders of probe aDKK1, primary screen, biochemical, biotinylated probe, 635/667 nm fluorescence (AID 1099); conditions: higher = more signal;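 note: score merges 667nm spot fluorescence with signal to noise across triplicate slides; reference of the scale not given here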
[3] = small-molecule microarray binders of probe aCHRDL2, primary screen, biochemical, biotinylated probe, 635/667 nm fluorescence (AID 1100); conditions: higher = more signal
[4] = splicing luciferase reporter signal modulators, primary screen, spliceosome inhibition project, cell-based, HEK293, splice +/- reporter (AID 1101); conditions: luminescence, 24 h, higher = more signal, called active from +8 up or from −8 down;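 note: HEK293 cells carrying a splicing-competent luciferase reporter gene; test concentration not given here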
[5] = target: Fibroblast growth factor 10 (Homo sapiens) (UniProt O15520); assay: FGF10 binders on small-molecule microarrays, primary screen, biochemical, small-molecule microarray, 635 nm fluorescence (AID 1102); conditions: FGF10 binding, fluorescence 635 nm, higher = more signal
Chain of Fibroblast growth factor 10 (Homo sapiens) (O15520 whole entry, looked up): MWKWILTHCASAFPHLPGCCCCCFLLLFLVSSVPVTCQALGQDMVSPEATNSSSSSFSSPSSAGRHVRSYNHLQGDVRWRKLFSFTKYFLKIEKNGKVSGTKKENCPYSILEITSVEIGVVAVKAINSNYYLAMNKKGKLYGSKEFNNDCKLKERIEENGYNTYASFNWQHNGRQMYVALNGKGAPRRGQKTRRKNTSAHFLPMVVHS

[6] = tested on: glycogen synthase kinase-3 (GSK3A per assay name; protocol says GSK3B); assay: GSK3 binders on small-molecule microarrays, primary screen, biochemical, small-molecule microarray, 635 nm fluorescence, GSK3A (AID 1103); conditions: small-molecule microarray binding, fluorescence 635 nm; higher = more signal; note: the record names both GSK3A and GSK3B
[7] = target: Epidermal growth factor receptor (Homo sapiens) (UniProt P00533); assay: EGFR binders on small-molecule microarrays, primary screen, biochemical, small-molecule microarray, 635 nm fluorescence (AID 1104); conditions: EGFR binding, higher = more signal;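 note: score merges 667 nm emission intensity with spot signal to noise over triplicate slides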
Chain of Epidermal growth factor receptor (Homo sapiens) (P00533 whole entry, looked up): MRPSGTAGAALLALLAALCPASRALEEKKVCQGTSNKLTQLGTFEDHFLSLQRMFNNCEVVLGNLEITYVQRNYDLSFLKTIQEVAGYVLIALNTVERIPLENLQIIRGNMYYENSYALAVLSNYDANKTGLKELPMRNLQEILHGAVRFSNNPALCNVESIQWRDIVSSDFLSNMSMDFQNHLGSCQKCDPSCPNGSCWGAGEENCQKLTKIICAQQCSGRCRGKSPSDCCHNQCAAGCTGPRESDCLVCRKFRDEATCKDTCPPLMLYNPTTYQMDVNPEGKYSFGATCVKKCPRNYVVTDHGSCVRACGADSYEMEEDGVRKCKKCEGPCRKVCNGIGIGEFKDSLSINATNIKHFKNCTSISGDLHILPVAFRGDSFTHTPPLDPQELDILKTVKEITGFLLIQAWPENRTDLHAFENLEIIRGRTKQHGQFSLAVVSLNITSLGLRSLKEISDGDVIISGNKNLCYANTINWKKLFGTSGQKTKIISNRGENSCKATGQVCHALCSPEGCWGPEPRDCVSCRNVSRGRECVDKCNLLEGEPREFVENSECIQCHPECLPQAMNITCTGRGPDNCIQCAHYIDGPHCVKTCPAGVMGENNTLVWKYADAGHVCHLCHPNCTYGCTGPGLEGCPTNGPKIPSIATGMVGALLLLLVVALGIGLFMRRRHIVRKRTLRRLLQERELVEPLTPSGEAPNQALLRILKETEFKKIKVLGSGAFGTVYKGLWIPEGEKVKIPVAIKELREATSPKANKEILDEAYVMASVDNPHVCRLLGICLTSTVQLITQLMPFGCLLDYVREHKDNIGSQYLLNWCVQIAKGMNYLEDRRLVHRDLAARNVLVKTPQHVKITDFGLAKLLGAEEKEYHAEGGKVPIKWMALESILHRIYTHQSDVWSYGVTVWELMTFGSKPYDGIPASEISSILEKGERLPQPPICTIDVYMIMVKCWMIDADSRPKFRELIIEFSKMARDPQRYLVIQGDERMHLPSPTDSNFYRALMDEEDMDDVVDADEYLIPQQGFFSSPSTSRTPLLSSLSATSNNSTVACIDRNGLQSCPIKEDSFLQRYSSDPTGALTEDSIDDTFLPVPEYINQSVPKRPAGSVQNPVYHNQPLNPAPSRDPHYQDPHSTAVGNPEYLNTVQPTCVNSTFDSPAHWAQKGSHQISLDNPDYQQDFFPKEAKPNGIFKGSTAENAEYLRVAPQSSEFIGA

[8] = target: Follistatin-related protein 3 (Homo sapiens) (UniProt O95633); assay: FSTL3 binders on small-molecule microarrays, primary screen, biochemical, small-molecule microarray, 635 nm fluorescence (AID 1105); conditions: FSTL3 binding, higher = more signal;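 note: score merges emission near 667 nm and signal to noise per printed spot across three slides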
Chain of Follistatin-related protein 3 (Homo sapiens) (O95633 whole entry, looked up): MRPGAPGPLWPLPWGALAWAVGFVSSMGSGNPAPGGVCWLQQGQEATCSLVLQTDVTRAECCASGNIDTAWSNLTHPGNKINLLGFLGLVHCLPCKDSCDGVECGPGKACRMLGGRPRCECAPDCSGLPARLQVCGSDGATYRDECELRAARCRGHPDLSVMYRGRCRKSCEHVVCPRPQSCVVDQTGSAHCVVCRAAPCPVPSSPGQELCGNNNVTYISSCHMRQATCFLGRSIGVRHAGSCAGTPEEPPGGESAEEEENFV

[9] = target: Dickkopf-related protein 1 (Homo sapiens) (UniProt O94907); assay: DKK1 binders on small-molecule microarrays, primary screen, biochemical, small-molecule microarray, 635 nm fluorescence scan (AID 1106); conditions: DKK1 binding, higher = more signal;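 note: score merges emission near 667 nm with signal to noise over three replicate slides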
Chain of Dickkopf-related protein 1 (Homo sapiens) (O94907 whole entry, looked up): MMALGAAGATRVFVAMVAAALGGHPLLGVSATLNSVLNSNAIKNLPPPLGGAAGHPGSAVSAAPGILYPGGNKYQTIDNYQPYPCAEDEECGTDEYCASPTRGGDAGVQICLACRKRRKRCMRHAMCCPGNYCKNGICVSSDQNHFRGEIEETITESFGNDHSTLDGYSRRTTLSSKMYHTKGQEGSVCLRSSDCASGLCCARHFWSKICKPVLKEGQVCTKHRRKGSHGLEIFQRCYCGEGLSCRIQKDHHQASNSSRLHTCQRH

[10] = tested on: Inhibin beta A chain (activin A); assay: INHBA (activin A) binders on microarrays, primary screen, biochemical, small-molecule microarray, 635 nm fluorescence scan (AID 1107); conditions: small-molecule microarray binding, higher = more signal;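 note: mouse activin A protein probed at 4.33 µg/mL on printed slides; score merges bound-protein fluorescence near 667 nm with spot signal-to-noise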

Row | SMILES | composite z-score [1] | composite z-score [2] | composite z-score [3] | z-score [4] | composite z-score [5] | composite z-score [6] | composite z-score [7] | composite z-score [8] | composite z-score [9] | composite z-score [10]
1 | O=C1c2ccccc2[C@@]2(Cc3ccccc3N(CCN3CCOCC3)C2=O)[C@H](c2ccc(CO)cc2)N1Cc1ccccc1 | 0.878 | -0.0074 | 0.278 | -0.765 (inactive) | -0.667 | -1.23 | -1.17 | -0.267 | -0.391 | 0.819
2 | C=CCC(OC(C)=O)[C@@H]1[C@@H](N(Cc2ccc(-c3cccc(C(F)(F)F)c3)o2)C(=O)Cc2ccc(F)cc2)c2cc(OCCCO)ccc2N1C(=O)Cc1ccc(OC)cc1 (stereo not given in full) | -0.0392 | -0.264 | 0.385 | -1.59 (inactive) | -0.0139 | -2.4 | -0.983 | -0.106 | -0.731 | 0.898
3 | C=CCNC(=O)[C@H]1[C@@H]2C(=O)O[C@@H](c3ccccc3)[C@@H](c3ccccc3)N2[C@@H](c2ccc(OCCO)cc2)[C@]12C(=O)N(C(=O)OCCOC)c1ccccc12 | 1.57 | 0.192 | 0.299 | -1.04 (inactive) | 0.942 | 1.31 | 0.461 | 1.25 | 0.497 | 0.247
4 | O=C1OCCC/C=C\[C@H]2OC34C=CCN(CCN5CCOCC5)C(=O)[C@H]3N(CCCO)C(=O)[C@@H]4C12 (stereo not given in full) | 1.37 | -0.199 | 0.0663 | 0.106 (inactive) | 0.0487 | -0.0632 | -0.708 | -0.621 | -0.298 | 0.576
5 | [N-]=[N+]=Nc1ccccc1C[C@]1(C(N)=O)N=C(c2ccc(OCCCO)cc2)O[C@H]1c1ccccc1 | 1.13 | 0.0609 | 0.875 | 0.297 (inactive) | 0.181 | 0.532 | -1.44 | -0.255 | -0.748 | 0.511
6 | COCCOC(=O)N1C(=O)[C@@]2(c3cc(C#CCCO)ccc31)[C@H](C(=O)N1CCN(c3ncccn3)CC1)[C@H]1C(=O)O[C@H](c3ccccc3)[C@H](c3ccccc3)N1[C@@H]2c1ccccc1OCCO | 0.748 | 0.293 | -0.0474 | -0.32 (inactive) | 0.727 | 1.26 | 0.688 | 0.751 | 0.547 | 0.487
7 | C=CCN1C(=O)[C@]2(O[C@H](CCO)[C@@H]([Si](C)(C)c3ccc(OC)cc3)[C@@H]2C)c2cc(N3CCCCC3=O)ccc21 | 0.914 | 0.0375 | 0.0217 | -1.69 (inactive) | 0.849 | 0.549 | 0.286 | 0.918 | 0.147 | 0.247
8 | COC(=O)[C@@]1(Cc2ccc(OC)cc2)[C@H]2c3cc(C(=O)N4CCCC4)n(Cc4ccc(OC)c(OC)c4)c3C[C@H]2CN1C(=O)c1ccccc1 | 1.04 | 1.56 | 0.9 | -1.81 (inactive) | 0.784 | 1.17 | 1.34 | 1.42 | 0.56 | 1.01
9 | C#CCN(CC=C(C)C)[C@H](CO)c1ccccc1 | -0.383 | -0.127 | -0.209 | -1.21 (inactive) | -0.0443 | 0.81 | 0.372 | 0.0894 | 0.352 | 0.942
10 | COc1ccc(C(O)C2C=CC3C(=O)N(C)C(=O)C3N2N2CCCCC2)c2ccccc12 (stereo not given) | 1.17 | 0.65 | 0.947 | 1.28 (inactive) | 0.956 | 1.29 | 0.344 | 1.24 | -0.312 | 0.91
11 | COCCOC(=O)N1C(=O)[C@@]2(c3cc(C#Cc4ccc(OC)cc4)ccc31)[C@H](C(N)=O)[C@H]1C(=O)O[C@H](c3ccccc3)[C@H](c3ccccc3)N1[C@@H]2c1ccccc1OCCO | 1.48 | 0.714 | 0.634 | -0.265 (inactive) | 1.12 | 1.21 | 0.824 | 0.93 | 0.705 | 0.312
12 | COc1ccc(C(O)C2C=CC3C(=O)NC(=O)C3N2Nc2ccccn2)c2ccccc12 (stereo not given) | 0.157 | 0.046 | 0.108 | 0.841 (inactive) | 0.392 | -0.39 | 0.307 | 0.16 | 0.378 | 0.804
13 | [N-]=[N+]=Nc1ccccc1[C@H]1OC(c2ccc(OCCCO)cc2)=N[C@@]1(Cc1ccccc1)C(=O)O | 1.68 | 0.292 | 0.381 | -1.23 (inactive) | 0.875 | 0.997 | 0.0509 | 0.727 | 0.293 | 1.12
14 | COC(=O)C(CC#Cc1ccc2c(c1)[C@]1(C(=O)N2)[C@H](c2ccc(O)cc2)N2[C@H](c3ccccc3)[C@H](c3ccccc3)OC(=O)[C@H]2[C@@H]1C(=O)Nc1nc2ccccc2s1)C(=O)OC | 1.59 | -0.0329 | -0.105 | -0.596 (inactive) | 1.27 | 1.04 | 0.626 | 0.929 | 0.581 | 0.598
15 | NCCCCCNC(=O)[C@@H]1C[C@@H]2C(=O)NCC(=O)N2[C@@H]1c1ccc(O)cc1 | 1.15 | -0.0246 | -0.128 | -0.0882 (inactive) | 1.49 | 1.32 | -0.318 | 1.22 | 1.63 | 0.294
16 | CN1C2C=C(CCCO)C(C3C(=O)N(C(N)=O)C(=O)C32)C1c1ccc(CN2CCCC2)cc1 (stereo not given) | -0.323 | -0.284 | -0.257 | -0.0848 (inactive) | -0.367 | -0.563 | -0.376 | -0.658 | -0.544 | -0.751
17 | COc1ccc(CCNC(=O)[C@@]2(C)c3ccccc3C(=O)N(Cc3cc(F)cc(C(F)(F)F)c3)[C@H]2c2ccc(CO)cc2)cc1 | 1.59 | 0.362 | 0.875 | -1.23 (inactive) | 0.512 | -0.596 | -0.244 | -0.972 | -0.434 | -0.0094
18 | O=C(NCc1ccccc1)[C@@]1(CCS(=O)(=O)c2ccccc2)N=C(c2ccc(OCCCO)cc2)O[C@H]1c1ccccc1 | 0.691 | 0.717 | 1.03 | 0.0308 (inactive) | 1.28 | 1.12 | -0.304 | 0.866 | -0.393 | 0.525
19 | CC(C)(C)OC(=O)CC[C@@]1(C(=O)NCCN2CCOCC2)N=C(c2ccc(OCCCO)cc2)O[C@@H]1c1ccccc1N=[N+]=[N-] | 0.739 | 1.04 | 1.21 | -0.744 (inactive) | 1.1 | 0.0778 | 0.0224 | 1.06 | 0.0741 | 1.24
20 | O=C1O[C@H](c2ccccc2)[C@H](c2ccccc2)N2[C@H]1[C@@H](C(=O)NC[C@H](O)c1ccccc1)[C@]1(C(=O)Nc3ccccc31)[C@H]2c1ccc(OCCO)cc1 | 0.884 | 0.569 | 0.672 | 0.985 (inactive) | 0.745 | 1.23 | -0.0151 | 0.464 | 0.289 | 0.286
21 | CCCCC(O)C1C=CC2C(=O)N(c3ccccc3)C(=O)C2N1Nc1ccccc1F (stereo not given) | 1.24 | 1.4 | 1.17 | 0.826 (inactive) | 0.857 | 0.827 | -0.374 | 0.443 | -0.683 | 0.834
22 | CN(C)CCCC[C@@H]1NC(=O)[C@H]2C[C@@H](C(=O)NCCCCCNC(=O)CS)[C@@H](c3cccc(OCCO)c3)N2C1=O | 1.12 | -0.144 | 0.61 | 0.515 (inactive) | 0.305 | 0.894 | 0.227 | 0.65 | 0.459 | -0.0899
23 | COc1ccc([Si](C)(C)[C@H]2[C@H](CCO)O[C@@]3(C(=O)N(Cc4ccc(N5C(=O)COc6ccccc65)cc4)c4ccccc43)[C@@H]2C)cc1 | 0.0297 | -0.0813 | 0.812 | -1.15 (inactive) | -0.712 | -1.01 | -0.95 | -0.534 | -0.297 | -0.515
24 | CC(C)(C)OC(=O)CC[C@@]1(C(N)=O)N=C(c2ccc(OCCCO)cc2)O[C@@H]1c1ccccc1 | 1.19 | 0.307 | 0.666 | -0.0742 (inactive) | 0.958 | 1.15 | -0.467 | 0.0089 | -0.534 | 0.557
25 | CC[C@@H]1C=C(C(=O)O)[C@H](c2ccco2)N1S(=O)(=O)c1ccc(C)cc1 | 1.37 | -0.0292 | 0.333 | 0.447 (inactive) | 0.0314 | 0.175 | -0.832 | 0.291 | 0.128 | 1.23
26 | CC1(C)[C@@H]2CC(C(O)C3C=CC4C(=O)N(c5ccccc5)C(=O)C4N3Nc3ccccc3)=C[C@H]1C2 (stereo not given in full) | 0.576 | 0.592 | 0.663 | 0.99 (inactive) | 0.104 | 0.33 | -0.316 | 0.114 | 0.011 | 1.2
27 | C=CC[C@]12N=C(c3ccc(OCCCO)cc3)O[C@H]1c1ccccc1N(Cc1ccccc1)C2=O | 1.28 | 1.21 | 1.37 | -0.415 (inactive) | 0.706 | 0.524 | 0.112 | 0.836 | 0.378 | 0.897
28 | C#CCNC(=O)[C@H](Cc1ccccc1)NC(=O)CCC(=O)O | -0.759 | -0.397 | -0.205 | -0.222 (inactive) | -0.688 | -1.14 | -0.659 | -1.22 | -0.447 | 0.735

Source: PubChem BioAssay
